Results as given in the supplement of paper PMC6555819.

What was measured:
Test in all cases: PBM binding z-score (relative to random genomic background probes); higher = stronger binding; sequences stand for … in GC…GCGATTGACAGCGTAGAATGAAGG
[1] = test system: FXR:RXRa (NR concentration 270 nM, RXRa partner concentration 90 nM)
Outline: (§1)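 Regression normalization was applied to scanned fluorescence from custom Agilent 4×180K protein-binding microarrays. Before scanning, arrays were incubated 1 h with ligand-free nuclear receptor dimers, and binding was detected with antibodies against each partner (one per run). Binding z-scores use the random background probes as reference.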

[2] = test system: LXRa:RXRa (NR concentration 270 nM, RXRa partner concentration 90 nM)
Outline: as §1

[3] = test system: LXRa homodimer (NR concentration 270 nM)
Outline: as §1

[4] = test system: LXRb:RXRa (NR concentration 270 nM, RXRa partner concentration 90 nM)
Outline: as §1

[5] = test system: LXRb homodimer (NR concentration 270 nM)
Outline: as §1

[6] = test system: PPARa:RXRa (NR concentration 270 nM, RXRa partner concentration 90 nM)
Outline: as §1

[7] = test system: PPARg:RXRa (NR concentration 180 nM, RXRa partner concentration 90 nM)
Outline: as §1

[8] = test system: PPARg:RXRa 270nM:90nM, anti-RXR (NR concentration 270 nM, RXRa partner concentration 90 nM)
Outline: as §1

[9] = test system: PPARg:RXRa 30nM:10nM, anti-RXR (NR concentration 30 nM, RXRa partner concentration 10 nM)
Outline: as §1

[10] = test system: PPARg:RXRa 90nM:30nM, anti-RXR (NR concentration 90 nM, RXRa partner concentration 30 nM)
Outline: as §1

[11] = test system: PPARg:RXRa DBDmut IVT, anti-RXR (DBD mutation: RXRa K156A/R161A, NR concentration 270 nM, RXRa partner concentration 90 nM)
Outline: as §1

[12] = test system: PPARg:RXRa IVT, anti-PPARg (NR concentration 270 nM, RXRa partner concentration 90 nM)
Outline: as §1

[13] = test system: PPARg DBDmut:RXRa IVT, anti-PPARg (DBD mutation: PPARg1 K132A/R137A, NR concentration 270 nM, RXRa partner concentration 90 nM)
Outline: as §1

[14] = test system: PPARg DBDmut IVT, anti-PPARg (DBD mutation: PPARg1 K132A/R137A, NR concentration 270 nM)
Outline: as §1

[15] = test system: PPARg homodimer (NR concentration 180 nM)
Outline: as §1

[16] = test system: PXR:RXRa (NR concentration 270 nM, RXRa partner concentration 90 nM)
Outline: as §1

[17] = test system: PXR homodimer (NR concentration 270 nM)
Outline: as §1

[18] = test system: RARa:RXR (NR concentration 270 nM, RXRa partner concentration 90 nM)
Outline: as §1

[19] = test system: RARa homodimer (NR concentration 270 nM)
Outline: as §1

[20] = test system: RARb:RXRa (NR concentration 270 nM, RXRa partner concentration 90 nM)
Outline: as §1

Sequence	PBM binding z-score [1]	PBM binding z-score [2]	PBM binding z-score [3]	PBM binding z-score [4]	PBM binding z-score [5]	PBM binding z-score [6]	PBM binding z-score [7]	PBM binding z-score [8]	PBM binding z-score [9]	PBM binding z-score [10]	PBM binding z-score [11]	PBM binding z-score [12]	PBM binding z-score [13]	PBM binding z-score [14]	PBM binding z-score [15]	PBM binding z-score [16]	PBM binding z-score [17]	PBM binding z-score [18]	PBM binding z-score [19]	PBM binding z-score [20]
ATCTCTAGGTAAAGATAGTTCCGTGAATGCAAAT	0.0722	-0.0482	0.14	-0.171	0.352	0.22	0.326	0.273	0.172	0.366	1.2	1.52	1.55	0.949	0.486	-0.0332	0.339	0.23	0.96	-0.0284
CCTTGGAGGACAACAGGAGGTCAGAGCTGCCAGA	1.03	2.19	2.44	1.58	-0.284	2.26	0.731	0.64	0.153	0.077	1.07	1.27	-1.18	-0.193	1.41	1.97	0.462	2.33	0.276	2.83
TCATATAGGTAAAAGGTAAAAGTCGGTGTGGTAA	1.72	1.53	0.146	1.47	0.114	4.59	7.89	7.76	7.87	8.16	5.05	4.32	0.348	1.01	1.81	1.39	0.507	1.78	2.04	0.854
CCGAATGGGGCAAGGTTACCATAACGCACAGCCA	0.248	0.895	-0.0673	0.899	-0.855	1.48	1.51	1.71	0.272	1.08	0.946	1.17	-0.387	-0.659	0.548	0.288	-0.323	0.909	-0.0739	1.75
CATACAGGGTCAGGTAGGCCAGAGTAGGGACGGC	4	2.92	-0.133	2.21	0.723	4.2	3.15	2.92	0.655	2.16	0.321	2.48	0.416	0.457	1.75	2.23	0.241	3.46	0.612	3.73
GGAACGAGGGCATTCGAGTTGATATCATGGCGAT	1.43	2.06	-0.497	0.289	-0.383	1.64	1.04	0.683	0.332	0.448	2.99	2.26	-0.118	-0.698	0.277	3.8	1.54	0.922	-0.657	1.78
CCTGCTAGGTCAATGCTCAGCTAAAGCAGCTCGC	2.82	1.9	-0.307	1.16	-0.142	2.54	1.2	1.88	-0.451	0.833	4.63	3.35	0.0583	-0.86	0.329	0.498	-0.943	1.19	-0.48	3.61
ATCTCTAGGTAGCCAAGTTCAGTGAATGCCGAAC	-0.0679	-0.0761	0.135	0.15	0.335	0.168	-0.118	-0.148	-0.248	-0.291	0.328	0.377	-0.173	0.614	0.13	1.2	0.957	0.266	0.228	0.669
ACTAGCAGGCCACGGGTCACTCAAGATTAGTCCG	0.933	1.15	-0.0855	1.3	-0.734	2.7	3.18	3.72	1.75	3.53	1.77	3.02	0.251	-0.351	0.555	1.52	-0.598	2.05	-0.386	2.17
CCTACTGGGCCTTTCAGAGGTCATTGATCATATG	2.73	4.97	8.02	3.71	0.477	3.35	0.785	2.22	0.333	1.2	2.39	2.44	-0.307	0.081	2.46	4.68	2.5	4.52	1.01	2.8
CGAACTAGGCCATCCAGGACAGTGAATACATTGA	-0.177	-0.379	-0.0398	-0.306	-0.512	1.64	2.39	1.71	0.404	1.19	6	5.51	0.953	0.808	0.048	-0.289	-0.148	0.254	0.507	0.809
GCTAGCAGGCCATTTGCGTCACTCAATGACGGGC	-0.489	-0.808	-0.589	-1.15	-0.965	-0.622	0.189	-0.578	-0.911	-0.185	1.06	-0.0589	-0.895	-0.638	-1.08	-0.562	-0.856	-0.774	-1.25	-0.167
ACAGACAGGTGATGAAGGTAACTCAAGCTATCAT	-0.102	-0.296	-0.525	-0.0355	-0.354	0.0252	0.537	-0.224	0.113	-0.261	0.0752	0.481	-0.066	0.468	0.000193	-0.188	0.00644	-0.191	0.18	0.252
ATATGAAGGTTAGCTGGGGTCATTCAGACTAGGC	5.27	6.28	3.34	5.36	1.06	4.7	2.43	3.52	1.14	2.37	1.16	2.19	0.859	1.21	2.53	6.56	5	5.87	1.42	3.55
GCAGACAGGTGAAACGCAGGTAACTCTGGGTGGC	-0.204	-0.034	-0.674	-0.472	-1.14	0.489	0.484	0.284	-0.673	-0.347	1.28	0.558	-1.09	-1.05	-0.859	-0.322	-1.1	0.0559	-1.16	0.63
CGAACGAGGGCATGAGTTCATAGCAAATGCCGAT	2.26	2.23	1	1.51	-0.903	3.24	2.37	2.91	0.55	2.23	3.09	2.4	-0.0442	-0.857	0.292	4.74	7.66	2.71	-0.81	3.01
CGTCAAAGTCCAACTAAGGTAACGTAAAGCACGC	0.904	0.0247	0.14	-0.00355	0.104	0.088	0.536	-0.0783	-0.0174	0.18	0.179	0.394	0.436	-0.503	0.498	0.234	0.179	1.23	0.41	1.9
GTACCAAGGTGAATAGGTCGTTGACGAGTAGGCG	1.08	0.711	-0.12	0.495	-0.439	2.45	1.58	1.84	0.445	1.35	1.8	2.86	0.144	-0.0212	1.04	0.88	0.00593	1.93	-0.182	2.23
AGAAGGAGGGCAATGAGTTGATAGCACGGGTGGC	0.307	0.255	0.19	0.452	0.521	1.2	1.33	0.786	-0.173	0.451	3.57	2.64	0.99	-0.352	0.922	1.39	4.17	0.2	0.815	1.92
TCTCGCAGGACACGAAAGGTCAGAGCTCGACATC	2.57	3.8	2.98	3.17	0.477	3.71	1.25	2.76	2.41	2.44	1.62	1.4	0.807	0.509	2.57	3.87	0.38	4.53	1.07	3.95
CCTACTGGGCCTAAAAGGTCATTGATGCCGATAA	4.02	4.65	4.1	4.61	0.491	4.78	1.7	3.24	0.898	2.38	0.181	1.85	-0.634	-1.2	2.99	4.85	2.21	5.06	1.56	4.02
CCTCGGAGGACAGAAGCTCAGAGCTGTCCGCTTT	-0.605	-0.517	-0.873	-1.16	-0.889	-1.83	-0.876	-1.61	-1.52	-1.69	-0.36	-1.19	-1.19	-2.47	-1.01	-1.09	-1.12	-1.41	-0.553	0.0741
AGAATGAGGTTACCAAAGATCATGGAAACGCTTG	2.05	6.75	-0.149	3.98	-0.29	3.63	2.88	2.95	1.11	2.19	3.74	3.68	0.737	0.847	0.294	1.8	0.0925	2.58	0.108	2.11
GCTAGCAGGCCATTTGGGTCACTCCATGACGGGC	-0.16	-0.308	-0.39	-0.515	-0.772	0.964	0.542	0.345	-0.692	-0.372	1.48	1.98	-0.282	-0.961	-0.247	0.113	-0.146	0.126	-0.604	1.39
ATAAGTAGGTTAGCTGGGGTCATTCAGACTAGGC	4.71	5.52	3.28	4.94	1.18	5.41	6.1	5.42	3	5.01	6.73	6.66	3.65	1.92	3.63	6.42	4.39	5.76	1.28	3.24
CCTACTGGGCCATCCGGTCATTGATATCAACGTT	0.445	0.184	1.03	0.144	0.244	1.37	1.4	2.5	0.753	1.81	3.87	4.21	-0.352	-0.431	0.811	-0.0327	-0.0108	0.187	-0.315	1.42
